Where “and” joins values, the source holds several entries; their conditions need not be identical. Equal values may be shown once. Calls of active or inactive are those of the source.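 Rule for the calls: active = relative GCLC transcription at 1 µM of at least 250%; inconclusive = relative GCLC transcription at 1 µM between 200% and 250%; inactive = relative GCLC transcription at 1 µM under 200%.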
Experiment: qHTS of Nrf2 Activators: Hit Validation in GCLC Induction Assay
Conditions: Hepa1c1c7 cells, GCLC mRNA qPCR, 24 h; at 1 µM; stronger effect = higher value
Excerpt: Many diseases have some form of oxidative stress injury and ties to inflammation, causing a host of problems for the patient. The antioxidant response element (ARE) plays an important role in alleviating the harmful effects of oxidative stress. The antioxidant response element (ARE) is a transcriptional regulatory element involved in the activation of genes coding for a number of antioxidant proteins and detoxifying enzymes. These enzymes work in concert to protect tissues from oxidative insults and chemical toxicities in human hepatocytes and immune cells. The protective effects of ARE activation are primarily triggered through Nrf2 (NF-E2-related factor) binding to and activating AREs. It is known that Nrf2 controls the production of over 250 antioxidant and detoxification proteins (Hu et al., 2006), thereby protecting tissues by increasing cellular antioxidant content and suppressing inflammatory signaling pathways. The transcription factor Nrf2 is a central link between oxidative chemicals, such as phenolic antioxidants and electrophilic compounds, and the activation of ARE. Nrf2 levels are constitutively low as a consequence of its interaction with Keap1, which targets its degradation (Zipper and Mulcahy, 2002). Electrophiles react with key cysteine residues in Keap1, releasing Nrf2 and allowing its translocation to the nucleus. Once within the nucleus, Nrf2 complexes with coactivators such as p300, and binds to the AREs to induce gene transcription of cytoprotective enzymes, resulting in the prevention of toxicity. Activation of Nrf2 protects tissues by increasing cellular antioxidant content and suppressing inflammatory signaling pathways. Identifying novel and potent Nrf2 activators by using the AREc32 cell line to detect ARE activation by small molecules will lead to the identification and development of probes to study protective pathways in multiple tissues. These specific probes are essential to study the ARE pathway, and eventually to determine whether this pathway does activate genes that could protect against a host of diseases, including cardiovascular diseases, obesity, diabetes, Alzheimer's, and Parkinson's disease. This project's aim is to identify novel and potent Nrf2 activators by using the AREc32 cell line to detect ARE activation by small molecules, which will lead to the identification and development of probes to study the ARE pathway. Compounds that were identified in the primary screen were tested in this secondary assay to assess whether a hit also activates Nrf2 transcription of the target gene GCLC. NIH Chemical Genomics Center [NCGC] NIH Molecular Libraries Probe Centers Network [MLPCN] MLPCN Grant: DK081461 Assay Submitter (PI): Curtis Klaassen, University of Kansas Medical Center
Hepac1c7 cells were seeded into 24-well plates at a density of 30,000 cells/well in 1 mL complete media per well and cultured overnight to allow attachment. Cells were treated the next day with compounds (1 uM)or positive control for 24 h. Total RNA samples were then isolated by using RNAzol B reagent (Tel-Test, Inc., Friendswood, TX) according to the manufacturer's protocol. Total RNAs were reverse-transcribed into cDNA by High Capacity cDNA Archive Kits (Applied Biosystems, Foster City, CA) and the resulting cDNA was used for real-time PCR analysis using SYBR(R) Green PCR Master Mix in a 7900HT Fast Real-Time PCR System.

Row | Structure (SMILES) | relative GCLC transcription
1 | COc1ccc(NC(=O)c2cc(-c3ccco3)on2)c(OC)c1 | 155% (inactive)
2 | COc1ccc(NC(=O)c2cc(-c3cccs3)on2)c(OC)c1 | 157% (inactive)
3 | CS(=O)(=O)c1nc(S(=O)(=O)c2ccc(Cl)cc2)c(N2CCOCC2)s1 | 148% (inactive)
4 | COC(=O)c1c(NC(=O)c2ccccc2)sc(C(N)=O)c1C | 120% (inactive)
5 | Cc1nc(NCc2ccco2)nc2c1C(=O)CC(C)C2 (stereo not given) | 158% (inactive)
6 | O=C(Nc1ncnc2sc3c(c12)CCC3)c1ccco1 | 122% (inactive)
7 | Clc1ccc2c(NCc3ccccn3)ncnc2c1 | 181% (inactive)
8 | COc1ccccc1NC(=O)c1cc(Cl)nc2ccccc12 | 461%
9 | O=C(Nc1ncnc2sc3c(c12)CCCCC3)c1ccco1 | 109% (inactive) and 134% (inactive)
10 | O=C(Nc1cccc2ncccc12)c1ccc(Cl)cc1 | 369%
